In the library only some 2.1% were active in any assay of this set; here they are far more common.
Gli-Sufu block – antagonists of Gli-Sufu signaling | AID 588413 | inhibition, % at 5 µM | hit rate 0.74% among 340,000 | Sufu-KO-LIGHT fibroblasts, Gli luciferase reporter luminescence;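 active = inhibition above about 55%, limit read from the data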
NR2F2 inh – blocks human COUP-TFII nuclear receptor; HEK293T NGFI-A luciferase reporter, luminescence; inhibition, % at 8.6 µM; hit rate 0.7% among 370,000;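 active = inhibition above a per-plate cutoff, mean inhibition of test wells between control levels plus 3 SD, cut at about 38% in these data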;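 note: cells cotransfected with COUP-TFII expression vector driving the NGFI-A reporter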
aDG glyco up – alpha-DG glycosylation activation; Pro5-aDG cells, alpha-DG glycosylation AlphaScreen (IIH6); 0% Pro5, 100% B10-LARGE cell signal; activation, % at 10 µM; hit rate 0.22% among 360,000;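 active = activation of at least 8% versus controls, or a plate z-score of at least 8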;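 note: Pro5 are CHO cells carrying HIG-tagged alpha-DG that lacks glycosylation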
GalR3 antagonist – human GalR3 antagonism; inhibition, % at 3 µM; AID 651719; HEK293 GalR3-CNG cAMP membrane potential fluorescence; galR3 body fused to GalR1 C-terminus; hit rate 0.44% among 360,000; O60755;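 active = inhibition above the screen-wide average plus 3 SD, cut at about 13% in these data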;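 note: forskolin and galanin both at EC90 stimulate the cells; cAMP rise reported by CNG channel membrane potential dye signal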
Target sequence (O60755 1-299 limits assumed): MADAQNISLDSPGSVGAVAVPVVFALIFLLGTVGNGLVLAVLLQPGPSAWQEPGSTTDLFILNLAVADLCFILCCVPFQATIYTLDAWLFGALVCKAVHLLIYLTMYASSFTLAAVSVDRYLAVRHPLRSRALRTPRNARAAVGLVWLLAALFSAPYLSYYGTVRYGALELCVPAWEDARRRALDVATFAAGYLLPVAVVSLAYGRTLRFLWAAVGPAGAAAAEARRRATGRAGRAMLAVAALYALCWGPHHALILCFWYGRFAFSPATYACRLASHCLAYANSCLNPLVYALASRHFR
HIV Env fusion – inhibitors of HIV Env-mediated cell fusion; HeLa-JRFL Env/CEM21 cell fusion, luciferase; inhibition, % at 12.3 µM; hit rate 1.1% among 360,000;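 active = mean replicate inhibition score of at least 50 and every replicate individually at or above 50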
Hits are given with their value; – = inactive; · = no result given.

SMILES	Gli-Sufu block	NR2F2 inh	aDG glyco up	GalR3 antagonist	HIV Env fusion
COC(=O)[C@H]1[C@H](CO)[C@H]2Cn3c(ccc(/C=C/c4ccccc4)c3=O)[C@@H]1N2Cc1ccccc1F	·	·	·	·	–
CC(=O)OC(C)(C)/C=C/C(=O)[C@](C)(O)[C@H]1[C@H](O)C[C@@]2(C)[C@@H]3CC=C4[C@H](C[C@H](O)C(=O)C4(C)C)[C@]3(C)C(=O)C[C@]12C	88	·	–	·	·
COc1cccc(-c2ccc3n(c2=O)C[C@H]2[C@H](CO)[C@@H](C(=O)O)[C@@H]3N2Cc2ccccc2F)c1	·	·	·	·	–
C[C@H](Cc1ccc(OCC(=O)O)cc1)NC[C@H](O)c1cccc(Cl)c1	·	–	·	·	–
CCOc1cc(CNCCc2c[nH]c3ccccc23)cc(Cl)c1OCC	–	–	–	–	68
CCn1c(NN=O)nc2ccccc21	70	–	–	–	–
O=C(O)[C@@H]1[C@@H](CO)[C@@H]2Cn3c(ccc(-c4ccncc4)c3=O)[C@H]1N2S(=O)(=O)c1ccccc1F	·	·	·	·	–
Cc1[nH]nc2ccc(-c3cncc(OC[C@@H](N)Cc4c[nH]c5ccccc45)c3)cc12	93	·	–	·	·
Fc1ccc(CNCCc2c[nH]c3ccccc23)cc1	–	–	–	–	–
O=C(CNC(=O)OCc1ccccc1)Nc1ccc(Br)cc1C(=O)c1ccccc1	–	–	–	–	59
O=C(CNC(=O)OCc1ccccc1)NCC(=O)Nc1ccc(Br)cc1C(=O)c1ccccc1	–	–	–	–	–
CC[n+]1c(/C=C/N(C)c2ccccc2)sc2ccc(Cl)cc21	85	–	–	–	79
COC(=O)C[C@@H]1CC[C@H]2NC[C@H](O)COC[C@@H]2O1	·	·	·	·	–
COOCC1(C(=O)OC)C[C@H](c2ccc(OC)cc2)N(Cc2ccccc2OC)[C@@H]1c1ccccc1C (stereo not given in full)	·	–	–	–	89
Cc1[nH]c2ccc(OC(F)(F)F)cc2c1CCNCc1cccc([N+](=O)[O-])c1	–	–	–	–	67
O=C(O)C[C@@H]1CC[C@H]2NC[C@@H](O)COC[C@@H]2O1	·	·	·	·	–
COc1ccccc1CN1CCN(C(=O)COc2ccccc2)CC1	–	–	–	–	–
Cc1[nH]c2ccc(OC(F)(F)F)cc2c1CCNCc1ccc(Cl)cc1	–	–	–	–	93
CCn1c(P(C)(=O)O)nc2ccccc21	–	–	–	–	–
CC(=O)OC(C)(C)/C=C/C(=O)C(C)(O)C1[C@H](O)C[C@@]2(C)C3CC=C4C(CC[C@@H](O)C4(C)C)[C@]3(CO)C(=O)C[C@]12C (stereo not given in full)	80	–	–	–	–
CC(=O)OC(C)(C)/C=C/C(=O)C(C)(O)C1C(O)CC2(C)C3CC=C4C(CC(O)C(=O)C4(C)C)C3(C)C(=O)CC12C (stereo not given)	87	–	–	–	65
CCC(=NCc1ccc2c(c1)OCO2)c1c(O)n(C)c(=O)n(C)c1=O	–	–	–	–	77
CCOC(=O)C(NC(=O)C(Cc1ccc(N(CCCl)CCCl)cc1)NC(C)=O)C(C)C (stereo not given)	–	–	–	–	–
CC(Cc1ccc(O)cc1)NCC(O)c1cc(O)cc(O)c1 (stereo not given)	–	–	–	·	74
COc1cccc(-c2ccc3n(c2=O)C[C@@H]2[C@@H](CO)[C@H](C(=O)O)[C@H]3N2Cc2ccccc2F)c1	·	·	·	·	–
SMILES	Gli-Sufu block	NR2F2 inh	aDG glyco up	GalR3 antagonist	HIV Env fusion
COc1ccc2[nH]c(C)c(CCNCc3cccnc3)c2c1	–	–	–	–	·
COC(=O)C(Cc1ccc(N(CCCl)CCCl)cc1)N=Cc1ccccc1O (stereo not given)	64	–	–	–	–
CCOc1c(Cl)cc(CNCCc2c[nH]c3ccccc23)cc1OC	–	–	–	–	64
CCC(=NCCOc1ccc(Cl)cc1)c1c(O)n(C)c(=O)n(C)c1=O	–	–	–	–	50
COC(=O)C[C@@H]1CC[C@H]2NC[C@@H](O)COC[C@@H]2O1	·	·	·	·	–
Fc1ccccc1CNCCc1c[nH]c2ccccc12	–	–	–	–	–
COC1C(C)OC(OC2CC(C)(O)Cc3cc4c(c(O)c32)C(=O)c2c(O)cc3c(c2C4=O)OC2OC3(C)C(O)C(N(C)C)C2O)C(OC)C1(C)OC (stereo not given)	–	–	–	–	71
COc1ccc(-n2c(O)c(C(C)=NCCCn3ccnc3)c(=O)[nH]c2=O)cc1	–	–	–	–	69
CC=Cc1ccc2n(c1=O)C[C@@H]1[C@@H](CO)[C@H](C(=O)OC)[C@H]2N1CC1CCOCC1 (mixture of isomers)	·	·	·	·	–

Assay outcomes (PubChem BioAssay)
